Data on 8 compounds can be found in PubChem BioAssay (NCI).

This is part of a sample that, as a whole, favours compounds with a hit. Of some 83,000 tested, about 20% had one in any assay.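 Negative percent growth values reflect cell death: -40 means 40% of the cells present at the start died, and -100 means all died.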 Unmarked numbers belong to inactive results. Activity calls are given as the source filed them. Rule for the calls: active = growth percent below 10; inactive = the rest.

Among the test systems are DU-145 prostate; K-562 leukemia; MALME-3M melanoma; MDA-MB-231 breast; RXF 393 renal; SF-268 CNS; SF-295 CNS; SF-539 CNS; UACC-257 melanoma; M14 melanoma; HCT-15 colon; HT29 colon; SNB-75 CNS; SNB-19 CNS; U251 CNS; PC-3 prostate; SK-MEL-5 melanoma; UACC-62 melanoma; LOX IMVI melanoma; SK-MEL-28 melanoma.
Holding throughout (test): NCI-60 one-dose screen, 48 h (100 = growth as untreated, 0 = no growth, -100 = all killed)
What all share (conditions): 10 µM unless noted

Take `O=S(=O)(NCCNc1nccc(-c2c(-c3cccc(O)c3)nc3occn23)n1)c1ccc(Br)cc1`: the growth in the assay on DU-145 prostate is 44.8%; with K-562 leukemia it was 17.2%; in the assay with MALME-3M melanoma it was 15%; with MDA-MB-231 breast it was 34.7%; in the assay with RXF 393 renal, 28.8%; in the assay with SF-268 CNS, 40.8%. In addition, the growth in the assay with SF-295 CNS is 78.3%; in the assay with SF-539 CNS, 48.7%; with UACC-257 melanoma it was 20.8%; with M14 melanoma, 17.8%; in the assay with HCT-15 colon, 67.3%; in the assay on HT29 colon, 19.1%. Further, the growth with SNB-75 CNS is 56.5%; with SNB-19 CNS, 65.8%; with U251 CNS, 41%; in the assay with PC-3 prostate it was 29.9%; with SK-MEL-5 melanoma, 4.04% (active); in the assay with UACC-62 melanoma it was 5.9% (active). The growth is 25.2% with LOX IMVI melanoma and 26.1% in the assay with SK-MEL-28 melanoma.

As to `O=c1ccc(=O)n(-c2nc(-c3ccc([N+](=O)[O-])cc3)cs2)[nH]1`, the growth with DU-145 prostate was 97.7%; in the assay on K-562 leukemia it was 95.2%; in the assay on MALME-3M melanoma it was 114%; with MDA-MB-231 breast it was 105%; in the assay with RXF 393 renal, 88.4%; with SF-268 CNS, 95%. Further, the growth is 98.1% in the assay on SF-295 CNS; 97.3% with SF-539 CNS; 102% in the assay with UACC-257 melanoma; 101% in the assay with M14 melanoma; 96% in the assay with HCT-15 colon; 55.6% with HT29 colon. For the same compound, the growth is 92% in the assay with SNB-75 CNS; 96.1% in the assay with SNB-19 CNS; 95.6% in the assay on U251 CNS; 98.6% in the assay with PC-3 prostate; 95.6% in the assay with SK-MEL-5 melanoma; 90.7% in the assay with UACC-62 melanoma. The figures for the growth in the assay on LOX IMVI melanoma and in the assay with SK-MEL-28 melanoma were 98.5% and 105%, respectively.

Take `CN(Cc1cc(Br)cc(Br)c1O)Cc1cc(Br)cc(Br)c1O`: the growth with DU-145 prostate was 54.8%; with K-562 leukemia, 21.3%; in the assay on MALME-3M melanoma, 73.2%; with MDA-MB-231 breast, 39.6%; with RXF 393 renal, 55.4%; in the assay with SF-268 CNS, 45.3%. The growth is 32.1% in the assay with SF-295 CNS; 39.5% with SF-539 CNS; 46.8% in the assay on UACC-257 melanoma; 37.3% in the assay with M14 melanoma; 22.2% in the assay with HCT-15 colon; 32.9% with HT29 colon. Besides, the growth in the assay with SNB-75 CNS is 61.5%; in the assay on SNB-19 CNS it was 40.5%; with U251 CNS, 32.8%; with PC-3 prostate it was 39.5%; in the assay on SK-MEL-5 melanoma, 3.66% (active); in the assay with UACC-62 melanoma it was 18.8%. Further, the growth in the assay with LOX IMVI melanoma is 34.6%; in the assay on SK-MEL-28 melanoma, 74%.

Take `Cc1ccc(-c2csc(N(C(=O)N3CCN(c4cc5c(cc4F)c(=O)c(C(=O)O)cn5C4CC4)CC3)c3ccccc3)n2)cc1`: the growth was 21.4% in the assay with DU-145 prostate; 13.5% with K-562 leukemia; 3.95% (active) in the assay with MALME-3M melanoma; 24.2% in the assay with MDA-MB-231 breast; 4.05% (active) with RXF 393 renal; 20.4% in the assay with SF-268 CNS. The growth is 2.22% (active) with SF-295 CNS; -0.211% (active) in the assay with SF-539 CNS; 9.78% (active) in the assay on UACC-257 melanoma; 21.1% in the assay on M14 melanoma; 7.57% (active) with HCT-15 colon; 3.8% (active) in the assay on HT29 colon. Further, the growth in the assay on SNB-75 CNS is 18.6%; in the assay with SNB-19 CNS, 15.7%; with U251 CNS, 12.6%; in the assay with PC-3 prostate it was 11.8%; in the assay with SK-MEL-5 melanoma it was -57.2% (active); in the assay with UACC-62 melanoma it was 1.23% (active). Moreover, the figures for the growth with LOX IMVI melanoma and in the assay on SK-MEL-28 melanoma were 7.08% (active) and 32.3%, respectively.

`CCN1CCN(C(=O)[C@]23CC[C@@H](C)[C@H](C)[C@@H]2C2=CC[C@@H]4[C@@]5(C)C/C(=C/c6cccnc6)C(=O)C(C)(C)[C@@H]5CC[C@@]4(C)[C@]2(C)CC3)CC1`: the growth is 48% with DU-145 prostate; 6.46% (active) in the assay on K-562 leukemia; 12% in the assay with MALME-3M melanoma; 34.7% in the assay on MDA-MB-231 breast; 3.08% (active) in the assay on RXF 393 renal; 51% in the assay with SF-268 CNS. In addition, the growth was 37.3% in the assay on SF-295 CNS; 8.77% (active) in the assay with SF-539 CNS; 26% in the assay on UACC-257 melanoma; 40.9% in the assay with M14 melanoma; 15.2% in the assay on HCT-15 colon; 12.1% with HT29 colon. Also, the growth with SNB-75 CNS is 27.6%; in the assay with SNB-19 CNS, 45.9%; with U251 CNS, 27.9%; in the assay on PC-3 prostate, 16.7%; in the assay on SK-MEL-5 melanoma it was -23.4% (active); with UACC-62 melanoma it was 33.8%. In addition, the growth was 14.9% in the assay with LOX IMVI melanoma and 37.4% in the assay on SK-MEL-28 melanoma.

In the case of `Cc1ccc(C)c2c(C)c(C(=O)Nc3cccc(-n4cccn4)c3)oc12`, the growth in the assay with DU-145 prostate was 76.5% [50 µM]; in the assay on K-562 leukemia it was 37.1% [50 µM]; with MALME-3M melanoma it was 67.6% [50 µM]; with MDA-MB-231 breast, 76.9% [50 µM]; with RXF 393 renal, 79.6% [50 µM]; with SF-268 CNS, 67.4% [50 µM]. Further, the growth in the assay with SF-295 CNS was 66% [50 µM]; in the assay on SF-539 CNS it was 85.2% [50 µM]; in the assay on UACC-257 melanoma, 92.9% [50 µM]; in the assay with M14 melanoma, 63.5% [50 µM]; with HCT-15 colon, 49% [50 µM]; in the assay with HT29 colon it was 48.2% [50 µM]. Also, the growth is 86.6% [50 µM] in the assay on SNB-75 CNS; 87.2% [50 µM] in the assay with SNB-19 CNS; 70.9% [50 µM] in the assay on U251 CNS; 38.8% [50 µM] in the assay on PC-3 prostate; 44.3% [50 µM] in the assay with SK-MEL-5 melanoma; 73.9% [50 µM] with UACC-62 melanoma. Further, the growth in the assay on LOX IMVI melanoma is 62.2% [50 µM]; in the assay with SK-MEL-28 melanoma, 86.7% [50 µM].

`Cc1ccc(-c2nc3nc(-c4ccccc4)nc(N4CCCN(S(C)(=O)=O)CC4)c3o2)cc1`: the growth was 57.1% in the assay with DU-145 prostate; 84.5% with K-562 leukemia; 55.5% in the assay on MALME-3M melanoma; 73.5% with MDA-MB-231 breast; 19.4% in the assay on RXF 393 renal; 76% in the assay on SF-268 CNS. The growth with SF-295 CNS was 87.4%; in the assay with SF-539 CNS, 30.7%; in the assay on UACC-257 melanoma it was 75.4%; in the assay with M14 melanoma it was 70.9%; in the assay on HCT-15 colon it was 73.3%; in the assay on HT29 colon, 58.4%. For the same compound, the growth is 17.4% in the assay on SNB-75 CNS; 86.5% in the assay on SNB-19 CNS; 69.7% in the assay with U251 CNS; 68.3% in the assay with PC-3 prostate; 89.4% in the assay with SK-MEL-5 melanoma; 81.7% with UACC-62 melanoma. The growth is 71.7% in the assay on LOX IMVI melanoma and 70.9% in the assay on SK-MEL-28 melanoma.

Consider `Cn1c(=O)c2[nH]c(SCC(=O)Nc3ccc(C(=O)/C=C/c4ccccc4Cl)cc3)nc2n(C)c1=O`, for which the growth was 102% in the assay with DU-145 prostate; 84.4% in the assay with K-562 leukemia; 112% with MALME-3M melanoma; 106% with MDA-MB-231 breast; 105% in the assay on RXF 393 renal; 89.7% in the assay on SF-268 CNS. The growth in the assay with SF-295 CNS was 90.5%; in the assay with SF-539 CNS, 101%; in the assay on UACC-257 melanoma it was 86.1%; in the assay on M14 melanoma, 99.5%; in the assay on HCT-15 colon it was 92.5%; in the assay on HT29 colon it was 119%. For the same compound, the growth in the assay with SNB-75 CNS was 77.1%; with SNB-19 CNS it was 97.1%; in the assay on U251 CNS, 91.9%; in the assay with PC-3 prostate, 93.4%; in the assay with SK-MEL-5 melanoma, 90%; in the assay with UACC-62 melanoma, 95.6%. In addition, the growth is 96.4% with LOX IMVI melanoma and 99.9% in the assay on SK-MEL-28 melanoma.
